Assay [1] is described as follows: Nuclear factor erythroid 2-related factor 2/antioxidant responsive element (Nrf2/ARE) small molecule agonists: qHTS cell viability counter screen in human keratinocytes (AID 1919968; active means well fitted curve in the direction sought with a large enough effect in the repeat runs; an effect the other way counts as inactive or inconclusive; further: nearly all actives have a fitted effect of over 55% in size; further: potency means the concentration at half of the fitted maximal effect). The procedure, abridged: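 Parallel cytotoxicity read: KeratinoSens HaCaT cells, compound treatment 23 h, viability by CellTiter-Fluor fluorescence 1 h post-reagent.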
(In general: qHTS replaces the single test concentration by a dilution series.)

Assay [2] is described as follows: Nuclear factor erythroid 2-related factor 2/antioxidant responsive element (Nrf2/ARE) small molecule agonists: luciferase reporter gene qHTS assay in human keratinocytes (AID 1919969). Further: nearly all actives have a fitted effect of over 35% in size. Further: potency means the concentration at half of the fitted maximal effect. For orientation: In a reporter assay the amount or activity of a reporter protein is the signal.
The target in assay [3] is Gonadotropin-releasing hormone receptor (Homo sapiens) (UniProt P30968). Briefly: Human gonadotropin-releasing hormone receptor (GnRHR) small molecule agonists, calcium flux assay in GnRHR-HEK293 cells (AID 1920063). Further: nearly all actives have a fitted effect of over 35% in size. The procedure, abridged:
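Calcium flux, agonist mode, human GnRHR stably integrated in HEK293; dye 1 h at 37 C before compound; Ex/Em=480/540 kinetic read, 3 min; 15 concentrations, triplicate.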
On the technique in general: A change in cytosolic calcium serves as a functional read-out for many receptors and channels.

The target in assay [4] is KiSS-1 receptor (Homo sapiens) (UniProt Q969F8). Put plainly: Human kisspeptin (KISS1R) small molecule agonists, calcium flux assay in KISS1R-HEK293 cells (AID 1920064; active means well fitted curve in the direction sought with a large enough effect in the repeat runs; an effect the other way counts as inactive or inconclusive). The procedure, abridged:
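Triplicate 15-concentration series were applied to dye-loaded human KISS1R HEK293 cells, and agonist-evoked calcium fluorescence was captured for 3 min.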

The nature of assay [5]: p53 small molecule agonists, cell-based qHTS assay with human liver microsomes (AID 1963577).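 Further: p53 response element beta-lactamase reporter cells with liver microsomes plus NADPH.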 Put shortly:
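In this qHTS, p53 response-element beta-lactamase cells receive test compound together with a microsome/NADPH activating system (0.5 mg/mL final each) and are incubated 16 h at 37 C before LiveBLAzer fluorescence detection.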

Assay [6] in a line: p53 small molecule agonists, cell-based qHTS assay with rat liver microsomes (AID 1963578). The procedure, abridged: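 Agonist mode in p53RE-bla reporter cells, with compounds co-incubated 16 h at 37 C alongside 0.5 mg/mL rat liver microsomes and 0.5 mg/mL NADPH (final), followed by a 2 h LiveBLAzer detection step.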
Assay [7] is described as follows: p53 small molecule agonists, cell-based qHTS assay with human liver microsomes: qHTS cell viability counter screen (AID 1963579). Further: nearly all actives have a fitted effect of over 45% in size. Put shortly:
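Metabolically activated exposure: compounds, human liver microsomes and NADPH (0.5 mg/mL final apiece) were added to p53RE-bla cells seeded 5 h earlier, left 16 h at 37 C, and then assessed for viability by CellTiter-Glo luminescence.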

The nature of assay [8]: p53 small molecule agonists, cell-based qHTS assay with rat liver microsomes: qHTS cell viability counter screen (AID 1963580). Further: nearly all actives have a fitted effect of over 45% in size. The procedure, abridged:
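Counter screen for cytotoxicity under metabolic activation: rat liver microsomes and NADPH, 0.5 mg/mL final each, added with compounds to p53RE-bla HCT-116 cells; 16 h at 37 C, then ATP luminescence read.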

Assay [9] can be described thus: p53 small molecule agonists, cell-based qHTS assay (AID 1963582; active means well fitted activation curve with a large enough effect in the signal ratio in the repeat runs, not every such curve was filed as active; the % refers to the signal ratio). Put shortly: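 Beta-lactamase reporter cells (p53RE-bla) treated with compounds for 16 h at 37 C; FRET substrate, 2 h, room temperature; fluorescence intensity.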
Assay [10] concerns the target 5-hydroxytryptamine receptor 2A (Homo sapiens) (UniProt P28223). Briefly: 5-hydroxytryptamine receptor 2A (HTR2A) small molecule antagonists, cell-based qHTS assay (AID 1963586). Further: nearly all actives have a fitted effect of over 45% in size. Put shortly: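 CHO cells stably expressing human HTR2A were plated for 18 h at 37 C, then loaded with calcium dye for 1 h. Compounds were preincubated 5 min at room temperature before DOI (4 nM solution) was added. Kinetic fluorescence was read for 3 min.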

Assay [11] has as its target Muscarinic acetylcholine receptor M1 (Homo sapiens) (UniProt P11229). Put plainly: Cholinergic receptor muscarinic 1 (CHRM1) small molecule antagonists, cell-based qHTS assay (AID 1963588). Further: nearly all actives have a fitted effect of over 40% in size. Further: potency means the concentration at half of the fitted maximal effect. Put shortly:
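Compounds were tested at 15 concentrations in three independent runs. Dye-loaded CHRM1-CHO cells were exposed 5 min at room temperature before stimulation by acetylcholine added at 50nM. Intracellular calcium was read kinetically on FDSS for 3 min.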

The target is the same in assay [12]. Put plainly: Cholinergic receptor muscarinic 1 (CHRM1) small molecule agonists, cell-based qHTS assay (AID 1963589). Further: nearly all actives have a fitted effect of over 35% in size. Put shortly: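 qHTS, 15-point titration, 3 independent runs: compounds pin-transferred onto dye-loaded CHRM1-CHO cells (human M1), calcium fluorescence followed every second to detect agonism.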
Assay [13] is described as follows: cAMP Responsive Elements (CRE) small molecule agonists, cell-based qHTS assay (AID 1963590). Put shortly: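 Quantitative HTS for CRE agonists: HEK 293T CRE-bla cells, overnight plating, 3 h compound incubation at 37 C/5% CO2, then 2 h room-temperature LiveBLAzer B/G FRET substrate loading.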
A short description of assay [14]: cAMP Responsive Elements (CRE) small molecule antagonists, cell-based qHTS assay (AID 1963591; active means well fitted inhibition curve with a large enough effect in the signal ratio in the repeat runs, not every such curve was filed as active; the % refers to the signal ratio). Put shortly: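 Fluorescence intensity from cleaved LiveBLAzer B/G substrate (2 h, room temperature) quantified CRE-bla activity in HEK 293T cells exposed 3 h to compound with 0.25 uM final NKH477.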
In assay [15] the target is D(2) dopamine receptor (Homo sapiens) (UniProt P14416). Briefly: Dopamine D2 receptor (DRD2) small molecule antagonists, cell-based qHTS assay (AID 1963595; active means well fitted inhibition curve with a large enough effect in the signal ratio in the repeat runs, with a control signal flat; the % refers to the signal ratio; further: potency means the concentration at half of the fitted maximal effect). Put shortly:
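HEK293 cells stably expressing DRD2 were preincubated with 0.1 mM Ro20-1724, then with compound for 10 min at room temperature. Cells were stimulated with 200 nM NKH477 plus 12 nM quinpirole for 30 min, and cAMP was read by HTRF.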

Assay [16] is described as follows: p53 small molecule agonists, cell-based qHTS assay: qHTS cell viability counter screen (AID 1963581). Further: nearly all actives have a fitted effect of over 45% in size. Further: potency means the concentration at half of the fitted maximal effect. The procedure, abridged:
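Multiplexed with the reporter read, a CellTiter-Glo step (30 min, room temperature) gauges ATP-based viability of HCT-116 p53RE-bla cells after 16 h compound incubation at 37 C.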

The target of assay [17] is Beta-2 adrenergic receptor (Homo sapiens) (UniProt P07550). Briefly: Adrenergic beta2 receptor (ADRB2) small molecule antagonists, cell-based qHTS assay (AID 1963592). Further: nearly all actives have a fitted effect of over 50% in size. Further: potency means the concentration at half of the fitted maximal effect. The procedure, abridged: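 Assay format: CHO-ADRB2 cells, 18-20hr seeding at 37C/5% CO2, then compound plus 1nM isoproterenol agonist mix for 0.5hr RT. Homogeneous time-resolved fluorescence cAMP detection after 1hr, expressed as 665/615 nm ratio.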

Assay [18] has as its target D(2) dopamine receptor (Homo sapiens) (UniProt P14416). Briefly: Dopamine D2 receptor (DRD2) small molecule agonists, cell-based qHTS assay (AID 1963594). Further: nearly all actives have a fitted effect of over 35% in size. The procedure, abridged:
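HEK293 cells stably expressing DRD2 were cultured 24 h at 37 C, then given Ro20-1724 (0.1 mM final) and compounds for 10 min at room temperature. NKH477 (200nM) was then added for 30 min. cAMP was read by HTRF.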

Assay [19] addresses 5-hydroxytryptamine receptor 2A (Homo sapiens) (UniProt P28223). Put plainly: 5-hydroxytryptamine receptor 2A (HTR2A) small molecule agonists, cell-based qHTS assay (AID 1963587). Further: nearly all actives have a fitted effect of over 30% in size. The procedure, abridged: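 HTR2A-CHO cells, plated 18 h at 37 C/5% CO2, dye-loaded 1 h at 37 C; compounds in DMSO added by pin tool (agonist mode). Intracellular calcium flux read as kinetic fluorescence on FDSS over 2 min at 1 s intervals.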

Assay [20] can be described thus: G protein-coupled receptor (GPCR) small molecule agonists, calcium flux assay: HEK293 wild type cell line counter screen (AID 1920065). The procedure, abridged: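 Non-specific calcium responders were flagged by adding DMSO-dissolved compounds to dye-loaded cells and reading 480/540 nm fluorescence each second for 3 min; ATP served as positive control.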

Inconclusive results are not listed. Calls of active or inactive are those of the source. Unless noted, the call rests on the fitted dose curve.

Chain of 5-hydroxytryptamine receptor 2A (Homo sapiens) (P28223 whole entry, looked up): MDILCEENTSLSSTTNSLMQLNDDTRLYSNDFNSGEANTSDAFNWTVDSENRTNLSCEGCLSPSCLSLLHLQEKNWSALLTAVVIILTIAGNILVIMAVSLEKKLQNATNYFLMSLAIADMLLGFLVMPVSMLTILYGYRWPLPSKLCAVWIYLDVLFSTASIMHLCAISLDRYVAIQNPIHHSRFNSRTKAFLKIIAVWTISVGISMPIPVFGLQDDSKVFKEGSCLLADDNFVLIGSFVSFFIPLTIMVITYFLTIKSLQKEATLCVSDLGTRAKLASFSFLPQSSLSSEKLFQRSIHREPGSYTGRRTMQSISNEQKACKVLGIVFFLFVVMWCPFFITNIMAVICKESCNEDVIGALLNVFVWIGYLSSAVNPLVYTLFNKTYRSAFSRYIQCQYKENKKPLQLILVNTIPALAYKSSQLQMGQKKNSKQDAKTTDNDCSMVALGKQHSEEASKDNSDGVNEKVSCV
Chain of Muscarinic acetylcholine receptor M1 (Homo sapiens) (P11229 whole entry, looked up): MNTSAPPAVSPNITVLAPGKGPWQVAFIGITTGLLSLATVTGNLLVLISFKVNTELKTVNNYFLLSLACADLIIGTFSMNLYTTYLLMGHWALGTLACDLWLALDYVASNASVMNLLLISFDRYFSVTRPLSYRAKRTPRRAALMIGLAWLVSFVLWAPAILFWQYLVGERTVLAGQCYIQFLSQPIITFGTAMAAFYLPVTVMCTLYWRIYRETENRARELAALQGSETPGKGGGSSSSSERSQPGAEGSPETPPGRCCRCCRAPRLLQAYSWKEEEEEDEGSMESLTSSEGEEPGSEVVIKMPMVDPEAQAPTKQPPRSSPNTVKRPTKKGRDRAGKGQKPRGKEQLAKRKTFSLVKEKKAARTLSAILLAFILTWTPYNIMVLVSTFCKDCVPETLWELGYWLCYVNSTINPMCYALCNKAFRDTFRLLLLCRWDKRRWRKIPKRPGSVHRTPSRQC
Chain of Gonadotropin-releasing hormone receptor (Homo sapiens) (P30968 whole entry, looked up): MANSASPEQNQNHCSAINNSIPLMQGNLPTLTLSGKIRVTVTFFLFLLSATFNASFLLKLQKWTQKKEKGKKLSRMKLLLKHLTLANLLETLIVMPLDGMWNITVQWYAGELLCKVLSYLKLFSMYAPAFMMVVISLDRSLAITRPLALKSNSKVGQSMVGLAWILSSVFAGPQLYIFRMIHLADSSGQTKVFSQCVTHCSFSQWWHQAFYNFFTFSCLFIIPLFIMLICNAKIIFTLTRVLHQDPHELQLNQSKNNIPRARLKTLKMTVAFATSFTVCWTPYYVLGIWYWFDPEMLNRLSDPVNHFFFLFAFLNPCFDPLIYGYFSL
Chain of Beta-2 adrenergic receptor (Homo sapiens) (P07550 whole entry, looked up): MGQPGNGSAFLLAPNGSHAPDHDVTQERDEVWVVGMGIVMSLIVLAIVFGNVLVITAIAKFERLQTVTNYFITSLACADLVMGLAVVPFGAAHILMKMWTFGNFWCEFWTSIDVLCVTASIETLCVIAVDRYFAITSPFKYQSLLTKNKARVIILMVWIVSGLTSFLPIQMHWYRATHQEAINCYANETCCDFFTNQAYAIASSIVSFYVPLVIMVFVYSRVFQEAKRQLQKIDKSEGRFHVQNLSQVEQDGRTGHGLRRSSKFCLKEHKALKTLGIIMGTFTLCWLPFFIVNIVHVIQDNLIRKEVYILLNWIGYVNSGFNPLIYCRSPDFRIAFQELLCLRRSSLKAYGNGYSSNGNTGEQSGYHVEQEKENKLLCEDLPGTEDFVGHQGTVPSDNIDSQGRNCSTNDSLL
Chain of D(2) dopamine receptor (Homo sapiens) (P14416 whole entry, looked up): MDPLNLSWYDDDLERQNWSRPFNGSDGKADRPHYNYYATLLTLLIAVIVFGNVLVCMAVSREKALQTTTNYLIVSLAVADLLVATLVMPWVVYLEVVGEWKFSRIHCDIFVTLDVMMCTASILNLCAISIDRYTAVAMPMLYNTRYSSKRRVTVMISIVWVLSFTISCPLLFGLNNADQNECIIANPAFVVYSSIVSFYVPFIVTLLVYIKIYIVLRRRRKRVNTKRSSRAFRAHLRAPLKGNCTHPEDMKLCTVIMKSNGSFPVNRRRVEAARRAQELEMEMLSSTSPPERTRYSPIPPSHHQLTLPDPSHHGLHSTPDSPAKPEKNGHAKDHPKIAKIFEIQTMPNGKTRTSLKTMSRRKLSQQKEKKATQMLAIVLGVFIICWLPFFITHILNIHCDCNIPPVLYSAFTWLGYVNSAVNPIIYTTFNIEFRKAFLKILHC
Chain of KiSS-1 receptor (Homo sapiens) (Q969F8 whole entry, looked up): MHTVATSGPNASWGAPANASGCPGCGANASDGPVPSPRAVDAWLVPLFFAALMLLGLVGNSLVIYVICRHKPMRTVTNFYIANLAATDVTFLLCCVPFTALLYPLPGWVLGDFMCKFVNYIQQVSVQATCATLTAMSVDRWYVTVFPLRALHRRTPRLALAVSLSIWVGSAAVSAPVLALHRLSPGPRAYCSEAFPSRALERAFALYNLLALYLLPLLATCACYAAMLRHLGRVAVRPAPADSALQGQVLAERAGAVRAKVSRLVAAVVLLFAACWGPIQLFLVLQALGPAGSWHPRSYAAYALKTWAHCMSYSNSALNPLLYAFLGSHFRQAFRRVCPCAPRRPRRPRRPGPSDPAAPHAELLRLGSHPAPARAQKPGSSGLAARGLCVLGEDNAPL

Take `CCc1cc(OC)c(C[C@H](C)N)cc1OC`: the Potency result in [1], in assay [2], in [3], in assay [4], in assay [5] and in assay [6] was “inactive” throughout. Moreover, the Potency result in [7], in assay [8], in assay [9], in assay [10], in assay [11] and in [12] was “inactive” each time. For the same compound, the Potency result in assay [13], in assay [14] and in [15] was “inactive” each time.
In the case of `CCC[CH2][Sn]([CH2]CCC)([CH2]CCC)[CH2]CCC`, the Potency in [1] is 12.2 µM (active); in [2], 15.4 µM (active); in [16], 40.8 µM (active); in assay [17], 48.6 µM (active); in assay [15] it was 38.6 µM (active). In addition, the Potency result in [3], in assay [4], in [5], in assay [6], in assay [8] and in assay [10] was “inactive” in each case. For the same compound, the Potency entry in assay [12] is “inactive”.
Consider `COC(=O)C(c1ccccc1)C1CCCCN1` (stereo unspecified), for which the Potency result in assay [1], in assay [2], in [3], in assay [4], in assay [5] and in [6] was “inactive” each time. In addition, the Potency entry in [7], in [16], in assay [9], in assay [10], in [12] and in [13] was “inactive” each time. Moreover, the Potency result in assay [14], in assay [17] and in [18] was “inactive” each time. The Potency in [11] is 26.6 µM (active).
In the case of `CC(C)[C@@H](Nc1ccc(C(F)(F)F)cc1Cl)C(=O)OC(C#N)c1cccc(Oc2ccccc2)c1` (stereo partly specified), the Potency entry in [1], in assay [2], in [3], in assay [4], in assay [5] and in assay [6] was “inactive” throughout. The Potency entry in assay [7], in assay [8], in assay [16], in assay [9], in assay [10] and in assay [11] was “inactive” in each case. Besides, the Potency entry in assay [12], in assay [14], in [17], in assay [18] and in [15] was “inactive” throughout.
With `CCCCP(CCCC)CCCC`, the Potency entry in assay [1], in assay [2], in assay [3], in assay [4], in assay [5] and in assay [6] was “inactive” throughout. Also, the Potency entry in assay [7], in [8], in assay [16], in assay [9], in assay [10] and in [19] was “inactive” in each case. The Potency entry in [11], in [12], in assay [14], in assay [17], in assay [18] and in [15] was “inactive” each time.
For the compound `CC1(C)[C@H](C=C(Cl)Cl)[C@@H]1C(=O)O[C@@H](C#N)c1cccc(Oc2ccccc2)c1`, the Potency result in assay [1], in assay [2], in [3], in [4], in [5] and in [7] was “inactive” in each case. In addition, the Potency entry in assay [8], in assay [16], in assay [9], in assay [10], in assay [19] and in [12] was “inactive” each time. Besides, the Potency result in assay [13], in assay [14], in [17], in assay [18] and in assay [15] was “inactive” each time.
Turning to `Cc1ccc(S(=O)(=O)N[C@@H](CCCCN)C(=O)CCl)cc1`, the Potency result in assay [1], in assay [2], in assay [3], in [4], in assay [20] and in assay [8] was “inactive” in each case. Moreover, the Potency entry in [16], in assay [19], in assay [11], in assay [12], in assay [13] and in [14] was “inactive” each time. Besides, the Potency entry in [17], in [18] and in [15] was “inactive” in each case.
Consider `O=C(O)CC(Cl)C(=O)O` (stereo unspecified), for which the Potency entry in assay [1], in assay [2], in assay [3], in assay [4], in assay [5] and in assay [6] was “inactive” in each case. Further, the Potency entry in [7], in assay [16], in assay [9], in [10], in assay [19] and in [11] was “inactive” throughout. In addition, the Potency result in assay [12], in assay [13], in assay [17] and in assay [15] was “inactive” throughout.

The record behind these values is PubChem BioAssay (Tox21).
